# In article PMC5540273 (PLoS ONE, 2017):
# Read-outs that look alike come from different tables or passages of the source.
# How the values were obtained:
# FGFR4 = settings: concentration: 1 μM, replicates: in singlicate; n = 1
# FGR = settings: concentration: 1 μM, replicates: in singlicate; n = 1
# FLT1 = settings: concentration: 1 μM, replicates: in singlicate; n = 1
# FLT3-autoinhibited = settings: concentration: 1 μM, replicates: in singlicate; n = 1
# FLT3 = settings: concentration: 1 μM, replicates: in singlicate; n = 1
# FLT4 = settings: concentration: 1 μM, replicates: in singlicate; n = 1
# FRK = settings: concentration: 1 μM, replicates: in singlicate; n = 1
# FYN = settings: concentration: 1 μM, replicates: in singlicate; n = 1
# GAK = settings: concentration: 1 μM, replicates: in singlicate; n = 1
# GCN2(Kin.Dom.2,S808G) = system: T1, GCN2(Kin.Dom.2,S808G); settings: concentration: 1 μM, replicates: in singlicate; n = 1
# T1 construct: gene EIF2AK4
# GRK1 = settings: concentration: 1 μM, replicates: in singlicate; n = 1
# GRK2 = system: T2, GRK2; settings: concentration: 1 μM, replicates: in singlicate; n = 1
# T2 construct: gene ADRBK1
# GRK3 = system: T3, GRK3; settings: concentration: 1 μM, replicates: in singlicate; n = 1
# T3 construct: gene ADRBK2
# GRK4 = settings: concentration: 1 μM, replicates: in singlicate; n = 1
# GRK7 = settings: concentration: 1 μM, replicates: in singlicate; n = 1
# GSK3A = settings: concentration: 1 μM, replicates: in singlicate; n = 1
# GSK3B = settings: n = 1
# HASPIN = system: T4, HASPIN; settings: concentration: 1 μM, replicates: in singlicate; n = 1
# T4 construct: gene GSG2
# HCK = settings: concentration: 1 μM, replicates: in singlicate; n = 1
# HIPK1 = settings: concentration: 1 μM, replicates: in singlicate; n = 1
# [1] = concentration: 1 μM, replicates: in singlicate
# 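Also: KINOMEscan kinase panel screen.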
smiles,measurement,setting,value
Cl.O=S(=O)(c1cccc(F)c1)c1ccc(Nc2ncnc3cc(Br)sc23)cc1Cl [GSK306886],%Inh,FGFR4,30%
same,%Inh,FGR,24%
same,%Inh,FLT1,20%
same,%Inh,FLT3-autoinhibited,0%
same,%Inh,FLT3,0%
same,%Inh,FLT4,98.1%
same,%Inh,FRK,0%
same,%Inh,FYN,41%
same,%Inh,GAK,3%
same,%Inh,"GCN2(Kin.Dom.2,S808G)",0%
same,%Inh,GRK1,4%
same,%Inh,GRK2,0%
same,%Inh,GRK3,0%
same,%Inh,GRK4,0%
same,%Inh,GRK7,0%
same,%Inh,GSK3A,21%
same,%Inh,GSK3B; [1],31%
same,%Inh,HASPIN,0%
same,%Inh,HCK,0%
same,%Inh,HIPK1,0%
CCC(CC)(CC)n1cnc2c(N)ncnc21 [SKF-97620],%Inh,FGFR4,4%
same,%Inh,FGR,4%
same,%Inh,FLT1,4%
same,%Inh,FLT3-autoinhibited,19%
same,%Inh,FLT3,11%
same,%Inh,FLT4,0%
same,%Inh,FRK,23%
same,%Inh,FYN,7%
same,%Inh,GAK,3%
same,%Inh,"GCN2(Kin.Dom.2,S808G)",0%
same,%Inh,GRK1,40%
same,%Inh,GRK2,16%
same,%Inh,GRK3,0%
same,%Inh,GRK4,8%
same,%Inh,GRK7,14%
same,%Inh,GSK3A,0%
same,%Inh,GSK3B; [1],35%
same,%Inh,HASPIN,9%
same,%Inh,HCK,9%
same,%Inh,HIPK1,17%
Cc1cc(N2CCC(NS(=O)(=O)c3ccc(F)cc3)CC2)nc(Nc2cccc(C#N)c2)n1.O=C(O)C(F)(F)F [GSK1653537],%Inh,FGFR4,0%
same,%Inh,FGR,26%
same,%Inh,FLT1,35%
same,%Inh,FLT3-autoinhibited,0%
same,%Inh,FLT3,4%
same,%Inh,FLT4,0%
same,%Inh,FRK,8%
same,%Inh,FYN,19%
same,%Inh,GAK,0%
same,%Inh,"GCN2(Kin.Dom.2,S808G)",6%
same,%Inh,GRK1,0%
same,%Inh,GRK2,0%
same,%Inh,GRK3,16%
same,%Inh,GRK4,22%
same,%Inh,GRK7,0%
same,%Inh,GSK3A,0%
same,%Inh,GSK3B; [1],0%
same,%Inh,HASPIN,0%
same,%Inh,HCK,0%
same,%Inh,HIPK1,0%
FC(F)(F)c1ccc(-c2cc(-c3c[nH]nc3-c3ccccn3)ccn2)cc1 [GW599550],%Inh,FGFR4,0%
same,%Inh,FGR,14%
same,%Inh,FLT1,20%
same,%Inh,FLT3-autoinhibited,0%
same,%Inh,FLT3,0%
same,%Inh,FLT4,17%
same,%Inh,FRK,0%
same,%Inh,FYN,38%
same,%Inh,GAK,46%
same,%Inh,"GCN2(Kin.Dom.2,S808G)",0%
same,%Inh,GRK1,0%
same,%Inh,GRK2,0%
same,%Inh,GRK3,33%
same,%Inh,GRK4,14%
same,%Inh,GRK7,4%
same,%Inh,GSK3A,19%
same,%Inh,GSK3B; [1],0%
same,%Inh,HASPIN,14%
same,%Inh,HCK,0%
same,%Inh,HIPK1,0%
Fc1cccc(COc2ccc(Nc3ncnc4nn5ccccc5c34)cc2Cl)c1 [GW689066],%Inh,FGFR4,0%
same,%Inh,FGR,4%
same,%Inh,FLT1,20%
same,%Inh,FLT3-autoinhibited,0%
same,%Inh,FLT3,0%
same,%Inh,FLT4,0%
same,%Inh,FRK,0%
same,%Inh,FYN,0%
same,%Inh,GAK,0%
same,%Inh,"GCN2(Kin.Dom.2,S808G)",0%
same,%Inh,GRK1,0%
same,%Inh,GRK2,0%
same,%Inh,GRK3,30%
same,%Inh,GRK4,0%
same,%Inh,GRK7,0%
same,%Inh,GSK3A,0%
same,%Inh,GSK3B; [1],0%
same,%Inh,HASPIN,63%
same,%Inh,HCK,0%
same,%Inh,HIPK1,0%
COc1cc2c(Nc3cccc(NC(=O)c4ccccc4)c3)ncnc2cc1OCCCN1CCOCC1 [GSK223810],%Inh,FGFR4,3%
same,%Inh,FGR,0%
same,%Inh,FLT1,61%
same,%Inh,FLT3-autoinhibited,0%
same,%Inh,FLT3,6%
same,%Inh,FLT4,28%
same,%Inh,FRK,17%
same,%Inh,FYN,24%
same,%Inh,GAK,16%
same,%Inh,"GCN2(Kin.Dom.2,S808G)",0%
same,%Inh,GRK1,0%
same,%Inh,GRK2,14%
same,%Inh,GRK3,0%
same,%Inh,GRK4,15%
same,%Inh,GRK7,0%
same,%Inh,GSK3A,0%
same,%Inh,GSK3B; [1],0%
same,%Inh,HASPIN,0%
same,%Inh,HCK,0%
same,%Inh,HIPK1,0%
CSc1nn2c(=O)cc(N3CCOCC3)nc2n1Cc1cccc(Cl)c1Cl [GSK2347225],%Inh,FGFR4,15%
same,%Inh,FGR,30%
same,%Inh,FLT1,24%
same,%Inh,FLT3-autoinhibited,0%
same,%Inh,FLT3,0%
same,%Inh,FLT4,0%
same,%Inh,FRK,11%
same,%Inh,FYN,17%
same,%Inh,GAK,9%
same,%Inh,"GCN2(Kin.Dom.2,S808G)",1%
same,%Inh,GRK1,20%
same,%Inh,GRK2,0%
same,%Inh,GRK3,0%
same,%Inh,GRK4,17%
same,%Inh,GRK7,0%
same,%Inh,GSK3A,16%
same,%Inh,GSK3B; [1],8%
same,%Inh,HASPIN,0%
same,%Inh,HCK,0%
same,%Inh,HIPK1,11%
COC(=O)c1cccc(NC(=O)NCCNc2ccnc(Nc3ccc(F)cc3)n2)c1 [GSK1379883],%Inh,FGFR4,0%
same,%Inh,FGR,9%
same,%Inh,FLT1,28%
same,%Inh,FLT3-autoinhibited,0%
same,%Inh,FLT3,0%
same,%Inh,FLT4,17%
same,%Inh,FRK,1%
same,%Inh,FYN,0%
same,%Inh,GAK,0%
same,%Inh,"GCN2(Kin.Dom.2,S808G)",6%
same,%Inh,GRK1,0%
same,%Inh,GRK2,0%
same,%Inh,GRK3,17%
same,%Inh,GRK4,2%
same,%Inh,GRK7,0%
same,%Inh,GSK3A,19%
same,%Inh,GSK3B; [1],0%
same,%Inh,HASPIN,37%
same,%Inh,HCK,0%
same,%Inh,HIPK1,0%
CSc1ccc(NC2=C(c3ccccc3Cl)C(=O)NC2=O)cc1 [SB-342411],%Inh,FGFR4,16%
same,%Inh,FGR,14%
same,%Inh,FLT1,6%
same,%Inh,FLT3-autoinhibited,0%
same,%Inh,FLT3,0%
same,%Inh,FLT4,1%
same,%Inh,FRK,9%
same,%Inh,FYN,0%
same,%Inh,GAK,14%
same,%Inh,"GCN2(Kin.Dom.2,S808G)",0%
same,%Inh,GRK1,0%
same,%Inh,GRK2,0%
same,%Inh,GRK3,0%
same,%Inh,GRK4,3%
same,%Inh,GRK7,0%
same,%Inh,GSK3A,81%
same,%Inh,GSK3B; 1 µM,29%
same,%Inh,HASPIN,0%
same,%Inh,HCK,0%
same,%Inh,HIPK1,8%
Fc1cccc(COc2ccc(Nc3ncnc4sc(-c5ccc[nH]5)cc34)cc2Cl)c1 [GW707818],%Inh,FGFR4,12%
same,%Inh,FGR,3%
same,%Inh,FLT1,22%
same,%Inh,FLT3-autoinhibited,7%
same,%Inh,FLT3,0%
same,%Inh,FLT4,3%
same,%Inh,FRK,0%
same,%Inh,FYN,45%
same,%Inh,GAK,4%
same,%Inh,"GCN2(Kin.Dom.2,S808G)",0%
same,%Inh,GRK1,0%
same,%Inh,GRK2,0%
same,%Inh,GRK3,0%
same,%Inh,GRK4,0%
same,%Inh,GRK7,0%
same,%Inh,GSK3A,22%
same,%Inh,GSK3B; [1],3%
same,%Inh,HASPIN,0%
same,%Inh,HCK,0%
same,%Inh,HIPK1,0%
Cc1ccc(NC(=O)c2cccc(C#N)c2)cc1-c1ccc(C(=O)Nc2ccncc2)cc1 [GSK1398463],%Inh,FGFR4,25%
same,%Inh,FGR,47%
same,%Inh,FLT1,33%
same,%Inh,FLT3-autoinhibited,21%
same,%Inh,FLT3,0%
same,%Inh,FLT4,12%
same,%Inh,FRK,92.9%
same,%Inh,FYN,22%
same,%Inh,GAK,14%
same,%Inh,"GCN2(Kin.Dom.2,S808G)",0%
same,%Inh,GRK1,0%
same,%Inh,GRK2,0%
same,%Inh,GRK3,20%
same,%Inh,GRK4,11%
same,%Inh,GRK7,0%
same,%Inh,GSK3A,20%
same,%Inh,GSK3B; [1],9%
same,%Inh,HASPIN,0%
same,%Inh,HCK,37%
same,%Inh,HIPK1,0%
